Reference: PubChem BioAssay (Tox21)
Inconclusive results are not listed. The source made the active and inactive calls. Unless noted, calls follow the shape of the dose curve; as a rule, active = well fitted curve in the direction sought with a large enough effect in the repeat runs; inconclusive = weak or mixed curves; inactive = no such curve, though single readings can be large; an effect the other way counts as inactive or inconclusive.

Key:
[1] = qHTS assay to identify small molecule HDAC inhibitors (AID 1259364); also: top concentration of the series differs between compounds; nearly all actives have a fitted effect of over 45% in size
In short: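 Luminescence read after 30 min room-temperature HDAC-Glo incubation measures cellular class I/II HDAC activity. Compounds were applied for 2 hr at 37 C to HCT-116 wild-type cells seeded the day before.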

[2] = qHTS assay to identify small molecule HDAC inhibitors - cell viability counter screen (AID 1259365); also: series mostly up to about 92 µM; nearly all actives have a fitted effect of over 50% in size
In short: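 Viability readout: CellTiter-Glo luminescence. Wild-type HCT-116 cells, 2hr compound treatment following overnight attachment at 37 C.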

[3] = qHTS assay to identify small molecule agonists of the sonic hedgehog signaling (Shh) pathway - cell viability counter screen (AID 1259366); also: nearly all actives have a fitted effect of over 50% in size
In short: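 Viability measured fluorometrically (CellTiter-Fluor, 1hr, 37C) in 3T3 Gli1-Luc reporter cells after 23hr compound exposure within a 24hr incubation at 37C/5% CO2.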

[4] = qHTS assay to identify small molecule antagonists of the sonic hedgehog signaling (Shh) pathway - cell viability counter screen (AID 1259367); also: nearly all actives have a fitted effect of over 55% in size
In short: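 Conditioned medium drove Shh signaling in 3T3 Gli1-Luc cells exposed to compounds at 37C and 5% CO2. Viability was determined from CellTiter-Fluor fluorescence, with reagent incubated 1 hr after 23 hr of treatment.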

[5] = qHTS assay to identify small molecule agonists of the sonic hedgehog signaling (Shh) pathway (AID 1259368; calls by dose curve;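 also: NIH/3T3-derived 3T3Gli1-Luc cells carrying a stable Gli1-driven firefly luciferase reporter; series mostly up to about 92 µM; nearly all actives have a fitted effect of over 15% in size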)
In short: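 Luminescence was read after 30 min at room temperature with luciferase reagent. Before that, 3T3Gli1-Luc cells (NIH/3T3 clone, stable Gli1-Luc reporter; 2,000/well) were exposed to compounds for 24 hr at 37C, 5% CO2, compounds being added 4 hr post-plating.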

[6] = target: Estrogen receptor beta (Homo sapiens) (UniProt Q92731); experiment: qHTS assay to identify small molecule agonists of the estrogen receptor beta (ER-beta) signaling pathway (AID 1259377; active = well fitted activation curve with a large enough effect in the signal ratio in the repeat runs, not every such curve was filed as active; the % refers to the signal ratio)
Chain of Estrogen receptor beta (Homo sapiens) (Q92731 whole entry, looked up): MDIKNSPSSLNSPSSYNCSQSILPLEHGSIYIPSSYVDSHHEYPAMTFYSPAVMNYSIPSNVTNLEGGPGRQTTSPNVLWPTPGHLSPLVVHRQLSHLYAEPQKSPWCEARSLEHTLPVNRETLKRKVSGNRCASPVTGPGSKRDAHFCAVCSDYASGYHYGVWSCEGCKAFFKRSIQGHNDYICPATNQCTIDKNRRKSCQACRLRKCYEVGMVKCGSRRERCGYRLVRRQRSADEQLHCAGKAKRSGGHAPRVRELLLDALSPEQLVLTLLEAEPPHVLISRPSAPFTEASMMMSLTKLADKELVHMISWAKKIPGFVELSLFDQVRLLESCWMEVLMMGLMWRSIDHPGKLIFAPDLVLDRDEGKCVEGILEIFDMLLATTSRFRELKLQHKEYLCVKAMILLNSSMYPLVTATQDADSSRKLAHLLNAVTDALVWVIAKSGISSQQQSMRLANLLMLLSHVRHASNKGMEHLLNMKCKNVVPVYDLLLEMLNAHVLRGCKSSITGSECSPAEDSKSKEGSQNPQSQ
In short: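 A UAS-controlled beta-lactamase reporter in ER-beta-UAS-bla HEK293T cells reports receptor activation. Compounds act for 16 hr at 37C in 2% charcoal-stripped serum, and a FRET substrate is read by fluorescence after 2 hours.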

[7] = qHTS assay to identify small molecule agonists of the androgen receptor (AR) signaling pathway in the presence of an antagonist - cell viability counter screen (AID 1259379);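 also: MDA-kb2 human breast cancer cells carrying an MMTV luciferase reporter; series mostly up to about 92 µM; nearly all actives have a fitted effect of over 25% in size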
In short: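 Cytotoxicity counter-screen run in the same wells as the nilutamide-challenged (3.0 µM final) AR agonist assay in MDA-kb2 cells. Compounds tested at 15 concentrations for 16 h, 37 °C without CO2; CellTiter-Fluor fluorescence read.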

[8] = target: Estrogen receptor beta (Homo sapiens) (UniProt Q92731); experiment: qHTS assay to identify small molecule antagonists of the estrogen receptor beta (ER-beta) signaling pathway (AID 1259378; active = well fitted inhibition curve with a large enough effect in the signal ratio in the repeat runs, not every such curve was filed as active; the % refers to the signal ratio)
In short: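 ER-beta-UAS-bla HEK293T (GripTite) cells in 2% charcoal-stripped FBS medium were preincubated 6 hr at 37C, dosed with compound, then stimulated with 1 nM E2 (final) for 16 hr; beta-lactamase reporter read by B/G FRET fluorescence after 2 hr substrate loading.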

[9] = qHTS assay to identify small molecule agonists of the estrogen receptor beta (ER-beta) signaling pathway - cell viability counter screen (AID 1259380); also: nearly all actives have a fitted effect of over 30% in size
In short: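 Cell viability counter screen: CellTiter-Glo luminescence (30 min, room temperature) measured in the same wells as the beta-lactamase readout, after 16 hr compound exposure at 37C of ER-beta-bla HEK293T cells in 2% charcoal-stripped FBS medium.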

[10] = qHTS assay to identify small molecule antagonists of the sonic hedgehog signaling (Shh) pathway (AID 1259369; calls by dose curve; also: nearly all actives have a fitted effect of over 45% in size)
In short: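 Antagonist mode: compound added to 3T3 Gli1-Luc cells followed by conditioned-medium stimulation, 24 h at 37 C, 5% CO2. Inhibition taken as loss of Gli1-driven luciferase luminescence.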
% is scaled to controls: 0 for no effect and ±100 for the full control effect.

O=S1(=O)CCCC1
inactive: Potency [1] | outcome [2] | Potency [3] | Potency [4] | outcome [5] | Potency [6] | Potency [7]

O=c1[nH]c(=O)c2[nH]c(=O)[nH]c2[nH]1
inactive: activity change, negative = inhibition [1] 11.3% [at 8.39 µM] | activity change, negative = cytotoxicity [2] 0.314% [at 8.39 µM] | viability change, negative = cytotoxic [3] -3.05% [at 8.39 µM] | viability change, negative = cytotoxic [4] 0.704% [at 8.39 µM] | activity change [5] 0.435% [at 8.39 µM] | activation [6] -1.14% [at 8.39 µM] | activity, negative = inhibition [8] 11.9% [at 8.39 µM] | activity change, negative = cytotoxicity [7] -1.23% [at 8.39 µM] | activity change, negative = cytotoxicity [9] 0.228% [at 8.39 µM]

CCC1COC(=O)O1 (configuration not stated)
inactive: Potency [1] | outcome [2] | Potency [3] | Potency [4] | outcome [5] | Potency [7] | outcome [9]

CNC(=O)C(c1ccccc1)c1ccccc1
inactive: Potency [1] | outcome [2] | Potency [3] | Potency [4] | outcome [5] | Potency [6] | outcome [9]

CC(C)(c1ccc(Oc2ccc3c(c2)C(=O)OC3=O)cc1)c1ccc(Oc2ccc3c(c2)C(=O)OC3=O)cc1
inactive: Potency [1] | outcome [2] | Potency [3] | Potency [4] | outcome [5] | Potency [6] | outcome [8] | outcome [9]

O=C(O)Cc1cccc(-c2cc(CCCCCCc3ccc(O[C@H]4O[C@H](CO)[C@@H](O)[C@H](O)[C@@H]4O)c(-c4cccc(CC(=O)O)c4)c3)ccc2O[C@H]2O[C@H](CO)[C@@H](O)[C@H](O)[C@@H]2O)c1
inactive: activity change, negative = inhibition [1] 0.203% [at 0.349 µM] | activity change, negative = cytotoxicity [2] -0.936% [at 0.349 µM] | viability change, negative = cytotoxic [3] 1.74% [at 0.349 µM] | viability change, negative = cytotoxic [4] 3.56% [at 0.349 µM] | activity change [5] -0.0491% [at 0.349 µM] | activity change, negative = cytotoxicity [9] 7.37% [at 0.349 µM]

O=C1NC2NC(=O)NC2N1 (configuration not stated)
inactive: Potency [1] | outcome [2] | Potency [4] | outcome [5] | Potency [10] | Potency [6] | outcome [8] | Potency [7] | outcome [9]

OC[C@@H](O)[C@H](O)[C@@H](O)[C@@H](O)CO
inactive: Potency [1] | outcome [2] | Potency [3] | Potency [4] | outcome [5] | Potency [7]

CCOC(=O)C(C)(C)C
inactive: Potency [1] | outcome [2] | Potency [3] | Potency [4] | outcome [5] | Potency [6] | outcome [8] | Potency [7] | outcome [9]

CC(=O)OC(C)(C)Cc1ccccc1
inactive: Potency [1] | outcome [2] | Potency [3] | Potency [4] | outcome [5] | Potency [7] | outcome [9]

CCCCCCCCCCCCCCCCI
inactive: activity change, negative = inhibition [1] 1.82% [at 19 µM] | activity change, negative = cytotoxicity [2] -1.08% [at 19 µM] | viability change, negative = cytotoxic [3] 5% [at 19 µM] | viability change, negative = cytotoxic [4] -1.6% [at 19 µM] | activity change [5] -0.0263% [at 18.9 µM] | activation [6] 0.348% [at 19 µM] | activity, negative = inhibition [8] 2.97% [at 19 µM] | activity change, negative = cytotoxicity [9] -6.04% [at 19 µM]

Nc1ccc(S(=O)(=O)NC(=O)c2ccccc2)cc1
inactive: Potency [1] | outcome [2] | Potency [3] | Potency [4] | outcome [5] | Potency [6] | outcome [9]

CCCO
inactive: Potency [1] | outcome [2] | Potency [4] | outcome [5] | Potency [10] | Potency [6] | outcome [8] | Potency [7] | outcome [9]

CC(=O)Nc1ncc([N+](=O)[O-])s1
inactive: Potency [1] | outcome [2] | Potency [3] | Potency [4] | outcome [5] | Potency [7] | outcome [9]

O=C(O)C(=O)Nc1cccc(-c2nn[nH]n2)c1
inactive: Potency [1] | outcome [2] | Potency [3] | Potency [4] | outcome [5] | Potency [7] | outcome [9]

CN(C1CCCCC1)S(=O)(=O)c1ccccc1N
inactive: Potency [1] | outcome [2] | Potency [3] | Potency [4] | outcome [5] | Potency [6] | Potency [7] | outcome [9]

BrC/C=C/CBr
inactive: activity change, negative = inhibition [1] -0.207% [at 19 µM] | activity change, negative = cytotoxicity [2] 2.41% [at 19 µM] | viability change, negative = cytotoxic [3] 0.645% [at 19 µM] | viability change, negative = cytotoxic [4] -1.72% [at 19 µM] | activity change [5] -1.5% [at 18.9 µM] | activation [6] 0.425% [at 19 µM] | activity, negative = inhibition [8] 8.47% [at 19 µM] | activity change, negative = cytotoxicity [7] 0.671% [at 19 µM] | activity change, negative = cytotoxicity [9] 4.89% [at 19 µM]

Cc1nc2n(c(=O)c1CCN1CCC(C(=O)c3ccc(F)cc3)CC1)CCS2
inactive: Potency [1] | outcome [2] | Potency [3] | Potency [4] | outcome [5] | Potency [7] | outcome [9]

CC(=O)OC(C(=O)c1ccccc1)c1ccccc1 (configuration not stated)
inactive: Potency [1] | outcome [2] | Potency [4] | outcome [5] | Potency [10] | Potency [6] | outcome [8] | Potency [7] | outcome [9]

CC(C)CCCCCCOC(=O)C1CCCCC1C(=O)OCCCCCCC(C)C (configuration not stated)
inactive: Potency [1] | outcome [2] | Potency [4] | outcome [5] | Potency [10] | Potency [6] | outcome [8] | Potency [7] | outcome [9]

Cn1c(=O)c2c(ncn2CC2OCCO2)n(C)c1=O
inactive: Potency [1] | outcome [2] | Potency [3] | Potency [4] | outcome [5] | Potency [6] | Potency [7] | outcome [9]

CCC1Nc2cc(Cl)c(S(N)(=O)=O)cc2S(=O)(=O)N1 (configuration not stated)
inactive: Potency [1] | outcome [2] | Potency [3] | Potency [4] | outcome [5] | Potency [6] | outcome [8] | Potency [7]

COC(=O)CCC(=O)O
inactive: Potency [1] | outcome [2] | Potency [3] | Potency [4] | outcome [5] | Potency [6] | outcome [8] | Potency [7] | outcome [9]

CC(C)=CC(C)(C)C
inactive: Potency [1] | outcome [2] | Potency [3] | Potency [4] | outcome [5] | Potency [6] | Potency [7] | outcome [9]

CCCCCCCCCCCCOC(C)=O
inactive: Potency [1] | outcome [2] | Potency [3] | Potency [4] | outcome [5] | Potency [6] | outcome [8] | Potency [7] | outcome [9]
